# This is a sample that favours compounds with a hit; in the whole collection about 11% have one here.
# VDR inhibitor: vitamin D3 receptor (human) inhibition; VDR-SRC2-3 peptide fluorescence polarization, 2 h; Potency, µM, hits mostly inhibitors; 0.93% of 400,000 active; AID 504847
# Target sequence (P11473 whole entry, looked up): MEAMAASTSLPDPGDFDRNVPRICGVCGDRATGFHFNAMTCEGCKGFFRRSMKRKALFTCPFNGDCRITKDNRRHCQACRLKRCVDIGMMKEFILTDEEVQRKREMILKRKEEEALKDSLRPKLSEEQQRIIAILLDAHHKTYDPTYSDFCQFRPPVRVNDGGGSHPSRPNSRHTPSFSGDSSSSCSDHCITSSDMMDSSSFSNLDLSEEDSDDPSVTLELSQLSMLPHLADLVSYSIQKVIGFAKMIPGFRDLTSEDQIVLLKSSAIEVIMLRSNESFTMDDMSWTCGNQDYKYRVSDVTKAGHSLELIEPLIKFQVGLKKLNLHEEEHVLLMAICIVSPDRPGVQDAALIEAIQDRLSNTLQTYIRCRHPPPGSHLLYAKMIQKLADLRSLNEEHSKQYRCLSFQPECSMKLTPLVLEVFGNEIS
#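 FP read-out; VDR + SRC2-3 coactivator peptide; 23 nl compound by pintool; 2 h RT incubation; reagents held at 4 deg C, protected from light.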
# G9a block: G9a (human) methyltransferase inhibition. Q96KQ7. G9a H3K9 monomethylation, AlphaScreen, 2 h. Potency, µM (titrated, usually from 102 µM), usual class: inhibitors. 8.8% of 350,000 active. AID 504332; further: nearly all actives have a fitted effect of over 75% in size
#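 Signal arises when biotinylated H3K9 peptide, once monomethylated, bridges streptavidin donor and antibody-captured acceptor beads. Enzyme at 20 nM was preincubated 15 min with test compounds; peptide 500 nM and SAM 20 uM then reacted for 2 h.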
# PLK1 PBD block: PLK1 (human) polo-box domain binding inhibition | 2.8% of 360,000 active | Potency, µM, actives largely listed as inhibitors | AID 720504 | P53350 | Plk1 PBD binding of FITC phosphopeptide, fluorescence polarization; further: series mostly up to about 57 µM; nearly all actives have a fitted effect of over 65% in size
# HP1b binding inh: HP1-beta chromodomain-methylated histone interaction inhibition. Potency, µM (doses to about 114 µM), hits mostly inhibitors. P83916. AlphaScreen HP1-beta / biotin-H3K9me3 peptide binding. 0.56% of 390,000 active. AID 540317; further: nearly all actives have a fitted effect of over 70% in size
# Target sequence (P83916 whole entry, looked up): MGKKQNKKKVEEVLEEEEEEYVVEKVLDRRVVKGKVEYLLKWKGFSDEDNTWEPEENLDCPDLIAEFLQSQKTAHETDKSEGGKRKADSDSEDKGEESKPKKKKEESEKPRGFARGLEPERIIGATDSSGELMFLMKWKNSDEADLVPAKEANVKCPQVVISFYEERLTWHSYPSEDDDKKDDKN
#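 HP1-beta protein (50 nM final) preincubated 30 min at room temperature with biotinylated H3(1-18)K9me3 peptide (50 nM) in PBS pH 7.4, 0.01% Tween-20, then compound added for 30 min. AlphaScreen streptavidin donor/nickel chelate acceptor beads (10 ug/mL final), 30 min dark, luminescence read.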
# JMJD2A Tudor inh: blocks the human JMJD2A Tudor domain; Potency, µM (series often up to 114 µM), usual class: inhibitors; 4.4% of 390,000 active; AlphaScreen JMJD2A-Tudor / H3K4me3 peptide binding; further: nearly all actives have a fitted effect of over 50% in size
# BAZ2B inh: BAZ2B (human) inhibition; 4.4% of 360,000 active; Q9UIF8; Potency, µM (highest dose often 114 µM), actives largely listed as inhibitors; AlphaScreen BAZ2B-H3K14Ac peptide displacement; AID 504333; further: nearly all actives have a fitted effect of over 60% in size
#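 AlphaScreen displacement: compounds (up to 110uM) incubated 30 min at room temperature with a preformed 50 nM BAZ2B/50 nM biotinylated H3K14Ac peptide complex in PBS pH 7.4 with Tween-20. Donor and acceptor beads at 10 ug/mL final added, 20 min light-protected before reading.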
# Numbers stand for hits; - = inactive; ? = inconclusive; . = no result given; [ ] = another dose, or the depositor's remark. The call rests on the fitted dose curve; in most records, active means well fitted curve in the direction sought with a large enough effect; inconclusive means small, poorly fitted or top-dose-only effect, or another doubt; inactive means no such curve, though single readings can be large; an effect the other way counts as inactive or inconclusive.
SMILES,VDR inhibitor,G9a block,PLK1 PBD block,HP1b binding inh,JMJD2A Tudor inh,BAZ2B inh
COc1cccc(NC(=O)/C(C#N)=C/c2c(C)n(Cc3ccccc3)c3ccccc23)c1,-,-,.,-,-,-
CN1CCC(NCCC(c2ccc(F)cc2)c2ccc(Cl)cc2)CC1 (stereo not given),-,25µM,-,-,0.71µM,50µM
Cc1ccc(S(=O)(=O)N2CCN(c3nc(-c4cccs4)nc4nc[nH]c34)CC2)cc1,-,.,.,-,-,.
CCc1cccc(NC(=O)CS(=O)Cc2nc(-c3ccc(C)cc3)oc2C)c1 (stereo not given),-,45µM,-,-,-,-
CCOC(=O)c1c(NC(=O)CC)sc(C(C)=O)c1C,-,25µM,11µM,-,-,?
O=C(N/N=C/c1cccs1)c1cc(-c2ccc(Cl)s2)[nH]n1,-,50.1µM,-,-,?,?
COc1cc(OC)c2c(-c3ccccc3)cc(=O)oc2c1C(CCN1CCN(c2ccccc2)CC1)c1ccc(N(C)C)cc1 (stereo not given),-,?,-,?,4.47µM,4.47µM
COc1ccc(N2CCN(C(=O)c3ccc(CS(=O)(=O)c4ccc(OC)cc4)o3)CC2)cc1,-,40µM,-,-,-,?
CC12CCC(C(=O)NCc3ccccc3Cl)(CC1=O)C2(C)C (stereo not given),-,?,-,-,-,-
O=C(O)[C@@H]1CN[C@@H](C(=O)O)C1,-,-,.,.,.,.
CCOC(=O)c1sc(NC(=O)CCN2CCN(C)CC2)c(C(=O)OCC)c1C,-,-[12.7 µM],-,-,-,?
COc1ccccc1NC(=S)Nc1ccc2cn[nH]c2c1,-,-,-,-,-,.
Cc1ccc(C)c(NC(=O)CNC(=O)N2CC(=O)Nc3ccccc32)c1,-,-,-,-,-,-
Cc1cccc(OCC(=O)OCc2cc(=O)n3nc(C4CCCCC4)sc3n2)c1,-,-,.,-,-,-
COc1ccc(NS(=O)(=O)c2ccc(C)c(C(=O)N3CC(C)OC(C)C3)c2)cc1 (stereo not given),-,-,-,-,-,-
NC(=O)C1CCN(c2oc(-c3ccc(F)cc3)nc2S(=O)(=O)c2ccccc2)CC1,-,-[12.7 µM],-,-,-,-
CCc1nc2ccc(C(=O)NCc3ccc4c(c3)OCO4)cn2c1N(C)Cc1ccc(OC)cc1,.,.,-,.,.,.
Oc1c(/C=C/C=C/C=Nc2ccccc2)sc(=S)n1Cc1ccccc1,-,2.2µM,?,?,?,?
COc1ccc(CN2CCN(c3ccccc3OC)CC2)cc1OC,-,.,-,?,22µM,50µM
CCOc1cccc(/C(O)=C2/C(=O)C(=O)N(Cc3ccco3)C2c2ccncc2)c1 (stereo not given),-,45µM,-,-,?,?
O=C(Cc1ccc(Cl)cc1)NCCS(=O)(=O)N1CCN(c2ccccc2)CC1,-,-[0.501 µM],-,-,-,-
O=c1cnc2cc([N+](=O)[O-])ccc2[nH]1,-,?,-,-,-,-
S=c1cnc2ccccc2[nH]1,?,1µM,11.9µM,?,4.47µM,56.2µM
C[N+]12CCCCC1C(COC(=O)c1ccc3c(c1)OCO3)CCC2 (stereo not given),-,?,-,?,20µM,?
CN(CCCC1CCCC1)C(=O)CC1C(=O)NCCN1Cc1ccc(F)cc1 (stereo not given),-,79µM,-,-,-,?
SMILES,VDR inhibitor,G9a block,PLK1 PBD block,HP1b binding inh,JMJD2A Tudor inh,BAZ2B inh
O=C1NC(c2ccccc2)=N/C1=C/c1ccco1,-,22.4µM,-,-,-,-
CNc1nc(N)c([N+](=O)[O-])c(Nc2ccccc2OC)n1,-,-,-,-,-,-
Cc1cc2oc(=O)cc(CN3CCN(Cc4ccccc4)CC3)c2cc1Cl,-,-,-,-,-[11.4 µM],-
O=S(=O)(c1ccccc1)[C@@]1(c2ccccc2)C[C@@H]2ON=C(c3cccc(-c4ccccc4)c3)[C@@H]2C1,-,-[2.33 µM],-,-,-,-
O=C(N/N=C/c1ccc(Sc2nc3ccccc3[nH]2)o1)c1ccncc1,-,44.7µM,?,?,-,-
COc1ccccc1C(=O)Nc1c(C(=O)Nc2ccccc2F)oc2ccccc12,-,-,.,-,-,?
O=C(CNC(=O)N1CC(=O)Nc2ccccc21)NCc1ccc(Cl)cc1,-,.,-,-,-,79µM
CC(c1ccccc1)N1CCc2[nH]c(=S)[nH]c(=O)c2C1 (stereo not given),-,40µM,-,-,-,-
Cc1ccc2nc(-c3cc(NC(=O)COc4ccc(C)c(C)c4)ccc3Cl)oc2c1,-,-,.,-,-,-
CSCC[C@H](NC(=O)[C@H](Cc1ccccc1)n1c(=O)[nH]c2ccccc2c1=O)C(=O)N1CCC(C(=O)O)CC1,-,.,-,-,-,-
N#Cc1nc(Nc2cccc3ccccc23)nc(NC2CCCC2)n1,.,.,.,.,-,.
Cc1ccc(CSC2=CS(=O)(=O)c3ccccc3N2)cc1,-,-,-,-,-,-
COc1ccccc1NC(=S)NCCc1ccc(OC)c(OC)c1,-,?,-,-,-,-
COC(=O)c1ccc(CSc2ccc3nnc(-c4cccnc4)n3n2)o1,.,25µM,.,.,.,-
O=C1NC(=S)S/C1=C\c1coc2ccc(O)cc2c1=O,-,45µM,?,-,-[11.4 µM],?
c1ccc(CSc2nnc3ccc(-c4ccco4)nn23)nc1,-,-,-,-,-[11.4 µM],-
CCOC(=O)c1cncc(O)c1,-,-,-,-,-,-
COc1ccc(N2CCN(C(=O)c3ccc(F)cc3)CC2)c([N+](=O)[O-])c1,-,-,-,-,-,?
O=C(OCn1ncc(Br)c(Br)c1=O)c1ccc(F)cc1,25.1µM,-[12.7 µM],9.47µM,-,-,-
Cc1ccc(/C=C/C(=O)N2CCN(c3ncccn3)CC2)o1,?,3.98µM,29.9µM,?,28.2µM,-
O=C(CSc1nnc(CNC(=O)c2ccccc2F)o1)NC1CCCCC1,-,-[0.501 µM],-,-,-,-
Cc1cccc(-c2nsc(SCC(=O)NCC3CCCO3)n2)c1 (stereo not given),-,18µM,8.4µM,-,-,-
Cc1onc(-c2c(F)cccc2Cl)c1C(=O)Nc1sc2c(c1C(N)=O)CCC2,-,50µM,-,-,-,-
Cc1ccc(S(=O)(=O)N2CCCC(C(=O)O)C2)s1 (stereo not given),-,?,29.9µM,-,?,-
CN(Cc1ccccc1)C(=O)COC(=O)c1cncc(Br)c1,-,-,-,-,-,-
CC(C(=O)N1CCN(C=O)CC1)N1C(=O)c2ccccc2C1=O (stereo not given),-,-,19µM,-,-[11.4 µM],-
Cc1ccc2nsnc2c1S(=O)(=O)Nc1cccc2nsnc12,-,45µM,-,-,-,-
Cc1ccc2[nH]c3c(c2c1)CN(C(=O)CN1CCN(c2ccccn2)CC1)CC3,-,20µM,-,-,-,50µM
COc1ccc(C(C(=O)NC2CCCC2)n2c(-c3cccs3)nc3ccccc32)cc1 (stereo not given),.,.,-,.,.,.
